In PubChem BioAssay AID2806 (Sanford-Burnham Center for Chemical Genomics, 2010) one finds inhibition data, which are given here for 92 compounds.

SMILES strings stand for the structures. Hit rate of the full screen: of about 330,000 compounds, about 660 (0.2%) were called active.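 Rule for the calls: active = inhibition of at least 40% at 10 µM in the primary screen; inactive = the rest.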 What follows is part of a selection rich in actives, with near analogues and random picks from the rest.

The test system of the assay is intestinal alkaline phosphatase [Mus musculus]. As to the kind of experiment: mouse intestinal phosphatase enzyme inhibition – biochemical, luminescence, uHTS, primary screen (AID 2806).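 Note: plate controls were DMSO with enzyme for no effect and no enzyme wells for full effect.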 To be noted: purified mouse IAP, CDP-Star luminescence, 30 min; at 10 µM; active compounds read high.
With `CC1CCCCN1S(=O)(=O)CCNC(=O)c1ccccc1` (configuration not stated), the inhibition was 8.6% (inactive).

With `COc1ccccc1-n1c(-c2cc(-c3ccco3)[nH]n2)n[nH]c1=S`, the inhibition is 57.8% (active).

As to `O=[N+]([O-])/C(N=Nc1ccccc1)=N\Nc1ccccc1`, the inhibition is -0.1% (inactive).

Take `Cc1cc(NC(=O)/C=C/C(=O)N(CC(=O)NC2CCCC2)c2ccc(F)cc2)no1`: the inhibition was 5.2% (inactive).

As for `FC(F)(F)c1nnc2c3ccccc3c(Cl)nn12`, the inhibition was -3.6% (inactive).

With `O=S(=O)(NCc1ccc2c(c1)OCO2)c1cccc2nsnc12`, the inhibition was -5.4% (inactive).

On to `COc1ccc(OC)c(-c2csc(NC(=O)COC(=O)C3CC3)n2)c1`, for which the inhibition is 6.9% (inactive).

`Nc1ccccc1Sc1cc(Cl)nnc1Cl`: the inhibition is 2.3% (inactive).

For the compound `Cc1ccc(CNC(=O)C2CCCN2S(=O)(=O)c2ccc3c(c2)C(C)(C)C(=O)N3C)cc1` (configuration not stated), the inhibition is -1% (inactive).

In the case of `CCCCS(=O)c1snnc1C` (configuration not stated), the inhibition was -4.4% (inactive).

`Cc1cccc(NC(=O)c2cc(S(=O)(=O)N3CCC4(CC3)OCCO4)ccc2F)c1`: the inhibition was 2.1% (inactive).

For the compound `O=C(Nc1ncc2c(n1)CC(c1ccco1)CC2=O)c1ccc(Cl)cc1` (configuration not stated), the inhibition is 0.8% (inactive).

Turning to `COc1cc(C2CC(=O)Oc3cc(OC)c(OC)c(OC)c32)cc(OC)c1OC` (configuration not stated), the inhibition is -2.2% (inactive).

Consider `O=c1[nH]c(=S)[nH]c2[nH]c(=S)[nH]c12`, for which the inhibition is 73.3% (active).

On to `O=C(Nc1nnc(SCc2ccccc2Cl)s1)c1cccc([N+](=O)[O-])c1`, for which the inhibition was 22.8% (inactive).

On to `CN1C(=O)/C(=C/c2ccco2)SC1=Nc1cccc(C(=O)O)c1`, for which the inhibition was 9.6% (inactive).

As to `CSCCC(NC(=O)c1cc([N+](=O)[O-])cc([N+](=O)[O-])c1)c1nc2ccccc2[nH]1` (configuration not stated), the inhibition was -2% (inactive).

`COc1ccc(OC)c(Nc2nc(-c3ccc(O)c(O)c3)cs2)c1`: the inhibition is 68.7% (active).

With `CCC(C)(C(=O)NC1CCCCC1)N(C)C(=O)c1ccc2c(c1)OCO2` (configuration not stated), the inhibition was 2.8% (inactive).

In the case of `CNC(=O)NCCN1CCCC1=O`, the inhibition was -13.9% (inactive).

On to `CCn1c(C)c(C)c2cc(C(=O)N3CCN(c4cccc(C)c4C)CC3)ccc21`, for which the inhibition was 1.5% (inactive).

With `CCC(=O)Nc1c(S(=O)(=O)c2ccccc2)c2nc3ccccc3nc2n1Cc1ccccc1`, the inhibition is 2.7% (inactive).

For `O=C(N1CCCCC1)N1CCN(C(=O)N2CCCCC2)CC1`, the inhibition was -1.7% (inactive).

On to `COC(=O)c1ccc(CNC(=O)C2CCC(=O)N(Cc3cccc(F)c3)C2)cc1` (configuration not stated), for which the inhibition is 2.3% (inactive).

With `O=C(CCCN1C(=O)/C(=C\c2ccco2)SC1=S)Nc1cccc2ccccc12`, the inhibition was 47.9% (active).

`C=CCN1CC(C)/C(=N\O)CC1C` (configuration not stated): the inhibition is 0.1% (inactive).

With `COc1cccc(CCNC(=O)c2cccc(NC(=O)C3=C(C)OCCS3)c2)c1`, the inhibition was -9.8% (inactive).

Turning to `CCN(c1ccccc1)S(=O)(=O)c1cc2c(cc1C)n(C)c(=O)c(=O)n2C`, the inhibition is -8% (inactive).

With `Brc1cnc2ccccc2c1N1CCCCC1`, the inhibition was -0.5% (inactive).

Consider `O=C(CN1CCN(C(=O)C2CCCO2)CC1)Nc1c(Cl)cccc1Cl` (configuration not stated), for which the inhibition was 3.1% (inactive).

Regarding `COc1ccc(OC)c(-c2csc(NC(=O)C3=NNC(=O)CC3)n2)c1`, the inhibition is 11.3% (inactive).

Turning to `COc1cccc(/C=N\NC(=O)C2=NNC(=O)C2C)c1O` (configuration not stated), the inhibition is 61.4% (active).

On to `COc1ccccc1C1C(C(N)=O)=C(C)Nc2nc(CCCO)nn21` (configuration not stated), for which the inhibition was -1.6% (inactive).

As to `O=c1c(F)cn(C2CCCO2)c(=O)n1Cc1ccccc1Cl` (configuration not stated), the inhibition is -1.3% (inactive).

For the compound `COc1ccc(N(Cc2ccc(N(C)C)cc2)C(=O)c2ccc(S(C)(=O)=O)cc2)cc1`, the inhibition is 3.6% (inactive).

As for `COc1ccc(NC(=O)CSc2nnc(C3CC3)n2C)cc1S(=O)(=O)N1CCCCC1`, the inhibition was -4.3% (inactive).

Take `COc1ccccc1CCNC(=O)c1c(C)nn(CC(C)C)c1Cl`: the inhibition is 6.5% (inactive).

Consider `COc1ccccc1CNC(=O)CSc1nc(=O)n(Cc2ccncc2)c2c1CCC2`, for which the inhibition is -1.4% (inactive).

For `Clc1ccccc1CSc1nnc(-c2ccco2)c(-c2ccco2)n1`, the inhibition is 60.4% (active).

Consider `Nc1ccc(-n2nncc2-c2ccco2)cc1`, for which the inhibition is -3.6% (inactive).

For `S=C(NCc1ccco1)NCc1ccccc1Cl`, the inhibition is -1% (inactive).

Consider `Cn1c(SCC(=O)Nc2ccc(N3CCOCC3)cc2)nnc1C(F)(F)F`, for which the inhibition is -6.7% (inactive).

Turning to `CCOc1ccc2nc(Cl)c(C3CC(c4ccccc4)=NN3C(=O)c3cccs3)cc2c1` (configuration not stated), the inhibition was 13.7% (inactive).

Take `CC(C)Oc1ccc(CCc2nnc(SCC(=O)O)n2-c2ccccc2)cc1`: the inhibition is 3.2% (inactive).

Turning to `CC(C)(C)NC(=O)NC(=O)COC(=O)Cn1c(C(F)(F)F)nc2ccccc21`, the inhibition was 3.3% (inactive).

As for `COc1ccc(/C=C2/SC(=O)N(CCCCCC(=O)Nc3ccccc3C(=O)O)C2=S)cc1`, the inhibition was 12.6% (inactive).

`O=C(CCCN1C(=O)/C(=C/c2ccco2)SC1=S)Nc1ccccc1`: the inhibition is 47.8% (active).

Consider `Cc1ccc(-c2nn(-c3ccccc3)cc2/C=C2\SC(=S)N(CCCCCC(=O)O)C2=O)o1`, for which the inhibition is 14.7% (inactive).

For `CN(C(=O)CSc1nnc(N)s1)c1c(N)n(Cc2ccccc2)c(=O)[nH]c1=O`, the inhibition is 3.6% (inactive).

As to `CC(C)S(=O)(=O)c1csc(NC(=O)Nc2ccc(Cl)cc2)c1Cl`, the inhibition is -190% (inactive).

Consider `O=C(COc1cccc2ccccc12)Nc1cc(S(=O)(=O)N2CCOCC2)ccc1N1CCOCC1`, for which the inhibition was 4% (inactive).

For `COCc1cc(C)nc(Nc2cc(C)ccc2C)c1C#N`, the inhibition is -3.2% (inactive).

As to `CN(/C(=N/S(=O)(=O)c1cccs1)c1ccccc1)c1ccc(O)cc1`, the inhibition is -15.8% (inactive).

Turning to `CCN(C[C@H]1N[C@@](CC)(C(=O)OC)[C@H]2C(=O)N(C)C(=O)[C@@H]12)C(=O)Nc1ccc(F)cc1`, the inhibition was 2.6% (inactive).

For `O=C(CNS(=O)(=O)c1ccccc1)N1CCN(C(=O)c2ccco2)CC1`, the inhibition was 2.1% (inactive).

Take `Nc1c(C(=O)c2cccs2)sc2nsc(SCCN3CCCCC3)c12`: the inhibition is 16.4% (inactive).

For `CCN(CC)S(=O)(=O)c1cc(C(=O)Nc2ccccn2)ccc1C`, the inhibition was 0.4% (inactive).

As for `O=c1ccc2c(-c3ccccc3S(=O)(=O)O)c3ccc(O)c(O)c3oc-2c1O`, the inhibition was 64.9% (active).

On to `CCc1ccc(CN(C)Cc2nc(Cc3ccccc3)no2)nc1`, for which the inhibition is -1.4% (inactive).

Consider `Cc1cccc(-c2nc(CS(=O)CC(=O)NC(C)CCc3ccccc3)c(C)o2)c1` (configuration not stated), for which the inhibition is -5% (inactive).

For `COc1cc(/C=C/C(=O)O)cc(S(=O)(=O)Nc2ccccc2C(=O)NCCc2ccccc2)c1OC`, the inhibition is -5.2% (inactive).

Take `COc1ccc(CNC(=O)C2CCCC2)cc1`: the inhibition is 4.3% (inactive).

Turning to `Cc1occc1-c1nnc(SCC(=O)NC2CCCCC2)o1`, the inhibition was -1.8% (inactive).

Take `Cc1ccc(N=C2NC(=O)/C(=C/C=C/c3ccco3)S2)cc1C`: the inhibition was 56% (active).

For the compound `CC1(C)S[C@@H]2[C@H](N=CN3CCCCCC3)C(=O)N2[C@H]1C(=O)O`, the inhibition is -8.2% (inactive).

Consider `CC(=O)c1c(C)[nH]c(C(=O)NCc2ccc(C)cc2)c1C`, for which the inhibition is -23.4% (inactive).

Turning to `NC(=O)c1ccc(Nc2ccc3c(c2)CCC3)c([N+](=O)[O-])c1`, the inhibition was 11.2% (inactive).

Take `NS(=O)(=O)c1ccc(-c2ccc(/C=C3\SC(=O)NC3=O)o2)cc1`: the inhibition was 55.1% (active).

With `CC(/C=C/C1(O)C(C)CC(=O)CC1(C)C)OC1OC(CO)C(O)C(O)C1O` (configuration not stated), the inhibition is 41.9% (active).

Turning to `O=C(CCSCCc1ccccn1)Nc1nccs1`, the inhibition is -7% (inactive).

As for `Cc1ccc(S(=O)(=O)NCC(=O)NNC(=O)c2ccc(Br)cc2)cc1C`, the inhibition was 28.4% (inactive).

For `Cc1nnc(SCC(=O)Nc2ncc3c(n2)CC(C)(C)CC3=O)s1`, the inhibition was 8.5% (inactive).

Take `COc1cc(C2CC(=O)c3cnc(NC(C)=O)nc3C2)cc(OC)c1OC` (configuration not stated): the inhibition is 6.1% (inactive).

In the case of `O=C(/C=C/Nc1ccc(S(=O)(=O)Nc2cnc3ccccc3n2)cc1)c1cccnc1`, the inhibition was 10% (inactive).

Consider `CCCCn1c(N)c(N(CCOC)C(=O)c2oc3ccc(OC)cc3c2C)c(=O)[nH]c1=O`, for which the inhibition was -5.8% (inactive).

Take `CCOC(=O)C(NS(=O)(=O)c1ccc(C)cc1)(C(F)(F)F)P(=O)(OCC(C)C)OCC(C)C` (configuration not stated): the inhibition was 2.8% (inactive).

Regarding `O=C(COC(=O)Cn1[nH]c(=O)c2ccccc2c1=O)Nc1c(Cl)cccc1C(F)(F)F`, the inhibition was 4.1% (inactive).

Consider `O=C(CCC(=O)OCc1cccc(C(=O)Oc2ccccc2)c1)Nc1cccc2ccccc12`, for which the inhibition is 3.6% (inactive).

With `O=C(NCc1cc(C(F)(F)F)cc(C(F)(F)F)c1)C1CC(c2cccc(F)c2)=NO1` (configuration not stated), the inhibition is -2.8% (inactive).

As to `CCOc1ccc2[nH]c(C(=O)N/N=C/c3cccc(OC)c3OC)cc2c1`, the inhibition was 10.1% (inactive).

Take `C=CCn1c(SCc2nnc(-c3ccccc3)o2)nnc1C(O)c1ccccc1` (configuration not stated): the inhibition is -0.4% (inactive).

Consider `S=c1[nH]nc2c3c4c(sc3ncn12)CCCC4`, for which the inhibition was 12.3% (inactive).

Take `Oc1cc(O)c2c(c1)OC(c1ccc(O)c(O)c1)C(O)C2` (configuration not stated): the inhibition is 75.1% (active).

As to `Cc1cc(-c2ccc(S(=O)(=O)N3CCc4ccccc4C3)s2)on1`, the inhibition was 4.5% (inactive).

`COCC1CCN(C(=O)C2CCC(=O)N(CC3CCCCC3)C2)CC1` (configuration not stated): the inhibition is 4.4% (inactive).

Regarding `NC(=O)c1ccsc1NC(=O)c1ccco1`, the inhibition is 0.1% (inactive).

Consider `CNS(=O)(=O)c1ccc(C(=O)NCC(=O)NCCc2ccc3c(c2)OCCO3)cc1`, for which the inhibition is -6.6% (inactive).

For the compound `Cc1cccc(N)c1SC1CCCCC1O` (configuration not stated), the inhibition is 2.7% (inactive).

On to `C[C@H]1CN([C@@H](C)CO)C(=O)Cc2cc(NC(=O)Cc3ccccc3)ccc2O[C@H]1CN(C)S(=O)(=O)c1cccs1`, for which the inhibition is -5.4% (inactive).

Turning to `C=CCSc1nc(N)cc(=O)[nH]1`, the inhibition was 4.4% (inactive).

Turning to `Cc1ccc(S(=O)(=O)N2CCN(CC(=O)N/N=C/c3cc([N+](=O)[O-])ccc3Cl)CC2)cc1`, the inhibition was 14.9% (inactive).

Turning to `CC(=O)Nc1ccc(C(=O)/C=C/c2ccc[nH]2)cc1`, the inhibition is 1.1% (inactive).
